Sm TGR block: qHTS Assay for the Inhibitors of Schistosoma Mansoni Peroxiredoxins. Schistosoma mansoni thioredoxin glutathione reductase (TGR), Q962Y6. purified TGR, DTNB reduction, TNB absorbance 405 nm. Potency, µM (titrated, usually from 114 µM), actives largely listed as inhibitors. 360,000 compounds, 3% hits. AID 485364, 2010; note: nearly all actives have a fitted effect of over 60% in size
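TGR 20 nM + NADPH 100 uM (dispensed conc.), cpd preinc 15 min RT; start with NADPH (500 uM addition) then DTNB (15 mM addition). Kinetic TNB absorbance, 405 nm filter. Four-parameter Hill fit across titration.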
RE007 growth inh: qHTS Assay for Inhibitors of the HIV-1 protein Vpr; S. pombe RE007 Vpr strain, BacTiter-Glo ATP luminescence, 24 h; Potency, µM (doses to about 92.2 µM), most hits filed as inhibitors; 360,000 compounds, 0.21% hits; AID 651644, 2012; active = well fitted falling curve with a large enough effect; inconclusive = small, poorly fitted or top-dose-only effect; inactive = no such curve, though single readings can be large or run the other way; note: nearly all actives have a fitted effect of over 50% in size
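Fission yeast strain RE007, carrying one chromosomally integrated HIV-1 vpr copy, was seeded at OD 0.01 in PMG+AL medium with 23 nL pinned compound. After 24 h at 30 °C and 99% humidity, viability was read by BacTiter-Glo luminescence.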
Tb PYK inh: qHTS of Trypanosoma Brucei Inhibitors; TbPYK enzyme, Kinase-Glo Plus ATP luminescence, 45 min; Potency, µM (series often up to 76.8 µM), most hits filed as inhibitors; 410,000 compounds, 0.12% hits; note: nearly all actives have a fitted effect of over 50% in size
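Activity of T. brucei pyruvate kinase was followed by Kinase-Glo Plus luminescence after the enzyme reacted 45 min at room temperature with 130 uM ADP (final) and substrate. Test compounds were added before ADP at multiple concentrations.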
FMDV antiviral: High Throughput Screening for Foot and Mouth Disease Virus Antivirals; Potency, µM (top dose mostly 57.9 µM), usual class: inhibitors; FMDV antiviral cell-based qHTS; 410,000 compounds, 1.2% hits; calls by dose curve; tested in HEK293T cells; note: read-out not given here; nearly all actives have a fitted effect of over 45% in size
Numbers stand for hits; i = inactive; ? = inconclusive; nt = no result shown; [ ] = remark or other dose. Most compounds without a hit are left out; they make up all but 3.7% or so of the library. Unless noted, calls come from the whole dose curve; as a rule, active = well fitted curve in the direction sought with a large enough effect; inconclusive = small, poorly fitted or top-dose-only effect, or another doubt; inactive = no such curve, though single readings can be large; an effect the other way counts as inactive or inconclusive.

SMILES	Sm TGR block	RE007 growth inh	Tb PYK inh	FMDV antiviral
Cc1cc(C)c(C)c(S(=O)(=O)ON2C(=O)c3ccccc3C2=O)c1C	1.41µM	?	?	?
Fc1ccc(C(Nc2ccccn2)c2c[nH]c3ccccc23)cc1 (centres undefined)	2.8µM	i	i	i
Oc1ccccc1N=Cc1c(O)ccc2ccccc12	28µM	i	i	i
O=C1C2CC=C(Cl)CC2C(=O)N1CCCCCCN1C(=O)C2CC=C(Cl)CC2C1=O (centres undefined)	22µM	i	i	nt
O=C1C=CC2(O[C@H](c3ccccc3)[C@@H](c3ccccc3)O2)[C@H](Sc2ccccc2O)C1	nt	40µM	?	7.9µM
C=CCc1ccc(OC(=O)NC2CCCCC2)c(OC)c1	22µM	i	i	i
COc1ccc(CCNC(=O)CSc2nc3ccccc3nc2Cc2ccc(C)cc2)cc1OC	i	nt	i	i
CCc1cccc(NS(=O)(=O)c2cc(-c3cnc(C)o3)ccc2OC)c1	i	nt	i	i
CC(C)Nc1ccc(Nc2ccccc2)cc1	8.91µM	?	?	i
S=c1[nH]nc(-c2ccc(Br)cc2)n1Cc1ccco1	i	i	5.6µM	i
CCOc1ccc(C2c3[nH]c4ccccc4c3CCN2C(=O)CSc2ccccc2)cc1 (centres undefined)	i	nt	i	i
O=C(NCc1nnc2n1CCN(Cc1cccc(Cl)c1)CC2)c1cccc(F)c1	nt	nt	nt	i
CC(=O)OCC1=C(C(=O)O)N2C(=O)[C@@H](NC(=O)Cc3cccs3)[C@H]2SC1	?	i	i	i
COc1cccc(/C=N/NC(=S)Nc2cccc(S(=O)(=O)N(C)C)c2)c1	i	i	i	?
CC(C)(C)CC(=O)OCC(=O)[C@@]12OC(C)(C)O[C@@H]1C[C@H]1[C@@H]3CCC4=CC(=O)C=C[C@]4(C)[C@@]3(F)[C@@H](O)C[C@]12C	nt	nt	i	nt
COc1cccc(C(=O)NC(=S)Nc2ccc(Cl)c(C(=O)O)c2)c1	32µM	i	i	i
CCCCOc1cccc(C(=O)Nc2ccc3oc(-c4cccnc4)nc3c2)c1	i	nt	i	16µM
Cc1cc2c(cc1C)N(C(=O)CCl)CC(=O)N2	nt	i	i	40µM
C#CCNC(=O)C1=C[C@@H](C2CCCCC2)C[C@@H](OCc2ccc(CO)cc2)O1	22µM	i	i	i
COc1cc(/C=N/n2cc(-c3ccccc3)[nH]c2=S)cc(OC)c1O	i	i	1.1µM	i
O=C(NC1CC1)C1=C[C@H](C2CCCCC2)C[C@H](OCc2ccc(CO)cc2)O1	i	i	i	i
COc1ccc(Nc2nc3c(S(=O)(=O)c4ccccc4)nnn3c3ccc(Cl)cc23)c(OC)c1	i	nt	i	?
C[C@@H]1[C@@H](Sc2ccccc2)CC(=O)O[C@@H]1c1ccc(-c2ccccc2)cc1	nt	i	i	i
COc1ccc(/C=C2\CCC/C(=C\C=N\N(C)C)C2=O)cc1	i	i	i	i
Cc1[nH]c2ccccc2c1C1C(c2ccccc2)=NN=C(C(C)C)N1O (centres undefined)	11.2µM	i	i	i
SMILES	Sm TGR block	RE007 growth inh	Tb PYK inh	FMDV antiviral
CSc1nnc(NC(=O)c2nc(S(=O)(=O)Cc3cccc(C)c3)ncc2Cl)s1	20µM	i	i	5.6µM
CC1=NN=C(c2ccccc2)C(c2c[nH]c3ccccc23)N1O (centres undefined)	i	i	i	i
Cc1cccc(-c2ccc3ncnc(NCc4cccs4)c3c2)c1	i	nt	i	25µM
C=Cc1ccc(N=Cc2c(O)ccc3ccccc23)cc1	63µM	i	i	i
C#CCNC(=O)C1=C[C@H](C2CCCCC2)C[C@H](OCc2ccc(CO)cc2)O1	20µM	i	i	i
COc1cccc(C(=O)NC2=NC(c3ccccc3F)CC(=O)N2)c1 (centres undefined)	i	nt	i	i
CC(=O)NN1C(=O)/C(=C/c2ccc(Br)o2)SC1=S	25µM	i	?	?
O=S(=O)(NCc1nc2cccnc2n1Cc1ccccc1Cl)c1ccc2c(c1)CCCC2	i	nt	i	i
CN(C)S(=O)(=O)c1cccc(NC(=S)NCc2ccco2)c1	35.5µM	i	i	i
CN(C)S(=O)(=O)c1ccc(/C(O)=C2/C(=O)C(=O)N(Cc3cccnc3)C2c2cccs2)cc1 (centres undefined)	25.1µM	i	i	i
COc1ccc(NC(=O)Cn2c(CCC(=O)O)ccc2-c2ccccc2)cc1Cl	i	nt	i	i
Cc1ccc(CNC(=O)c2cc3c(=O)n(Cc4ccco4)ccc3nc2C)cc1	25.1µM	nt	i	i
Cc1ccc(-n2[nH]c(C)c(/C=N/Nc3ccc([N+](=O)[O-])cc3[N+](=O)[O-])c2=O)cc1C	i	?	i	10µM
Cc1[nH]n(-c2ccccc2)c(=O)c1C(c1ccc([N+](=O)[O-])cc1)c1c(C)[nH]n(-c2ccccc2)c1=O	?	i	i	?
Cc1ccc(CNc2ncnc3sc(C(=O)N4CCC(N5CCCC(O)C5)CC4)c(C)c23)o1 (centres undefined)	nt	nt	nt	i
O=C(NCc1ccco1)c1cccc(Nc2nc3ccc(Br)cc3[nH]2)c1	i	i	i	i
COc1cccc(C2c3c(oc4cc(C)cc(C)c4c3=O)C(=O)N2CCc2ccc(OC)c(OC)c2)c1 (centres undefined)	i	nt	i	i
COCCCNC(=O)C[C@H]1C[C@H](C(=O)N2CCCCC2)[C@@]2(CCc3ccccc3)c3[nH]c4ccc(Cl)cc4c3CCN2C1=O	nt	i	i	40µM
CCCc1nc2sc3ccccc3c(=O)c2c(=O)n1Cc1ccc(OC)cc1	i	i	i	?
C=CC1CN2CCC1CC2[C@@H](O)c1ccnc2ccc(OC)cc12 (some centres undefined)	nt	nt	i	nt
CCC1c2ccc(C)n2CCN1C(=O)Nc1ccccc1OC (centres undefined)	25µM	i	i	i
Cc1nn(-c2ccc3ccccc3c2)c(=O)c2ccccc12	i	i	i	i
COC(=O)Cn1c(C)nc([N+](=O)[O-])c1Br	6.3µM	i	i	i
Cc1ccc(Cl)cc1N1CCN(C(=O)CCC(=O)O)CC1	i	i	i	i
CCOC(=O)C1CCN(/C=C2/C(=O)NC(=O)N(c3cccc(C)c3C)C2=O)CC1	8.9µM	i	i	i
SMILES	Sm TGR block	RE007 growth inh	Tb PYK inh	FMDV antiviral
Cc1cc(C)c(S(=O)(=O)c2ccccc2)c(N(C)C)n1	i	i	i	i
O=C1NC(=O)C(=CC=Cc2ccccc2)S1	nt	i	i	i
Cc1ccc(C(=O)NCCc2nnc3n2CCN(Cc2cc(C)cc(C)c2)CC3)cc1	nt	nt	nt	i
CC(=O)c1ccc(NC(=O)Nc2sc3nc4n(c(=O)c3c2C)CCC(C)CC4)cc1 (centres undefined)	i	nt	i	i
COCCNC(=O)CCC1CCN(C/C=C/c2ccccc2OC)CC1	i	i	i	i
COc1cc(CNCc2cc3cc(C)ccc3nc2-c2ccc(F)cc2)cc(OC)c1OC	nt	nt	nt	i
CCCc1nc2sc3ccccc3c(=O)c2c(=O)n1Cc1ccco1	35µM	i	i	i
CCCCN1C(=O)/C(=C/C=C/c2ccco2)C(=O)NC1=S	4.5µM	i	i	i
COc1ccc2[nH]c(=O)c(CN(Cc3cccs3)Cc3nnnn3Cc3ccccc3)cc2c1	i	i[3.69 µM]	nt	?
